Consider 21 compounds from PubChem BioAssay (NCI).

A short description of experiment [1]: NCI Yeast Anticancer Drug Screen. Data for the rad50 strain (AID 155).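 Also: 0% = growth of vehicle-only cultures of the same strain.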 To be noted: S. cerevisiae rad50 strain growth inhibition; at 50.0 µM; hits give high values. An outline of the steps:
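Inhibition values express reduced yeast growth in compound-treated cultures relative to vehicle-treated controls.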

A short description of experiment [2]: NCI Yeast Anticancer Drug Screen. Data for the mec2-1 strain (AID 157). The following applies: S. cerevisiae mec2-1 strain, at 50.0 µM, hits give high values. An outline of the steps:
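Each compound was tested on mec2-1 yeast, a strain altered in DNA damage repair or cell cycle control. Growth inhibition is reported relative to vehicle.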

Experiment [3] in a line: NCI Yeast Anticancer Drug Screen. Data for the sgs1 mgt1 strain (AID 161).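 Also: 0% = growth of cultures given vehicle only.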 To be noted: S. cerevisiae sgs1 mgt1 strain, at 50.0 µM, hits give high values. A digest of the protocol:
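Read-out: growth inhibition vs vehicle controls. Cells: mutant yeast strain deficient in DNA damage repair.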

Experiment [4] in a line: NCI Yeast Anticancer Drug Screen. Data for the cln2 rad14 strain (AID 165).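 Also: 0% = growth equal to vehicle treated cultures.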 The following applies: S. cerevisiae cln2 rad14 strain, at 50.0 µM, hits give high values. A digest of the protocol:
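Test compounds were added to cln2 rad14 yeast cultures; inhibition of growth was then determined by comparison with vehicle treatment.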

Experiment [5] in a line: NCI Yeast Anticancer Drug Screen. Data for the bub3 strain (AID 167). The following applies: S. cerevisiae bub3 mutant strain, at 50.0 µM, hits give high values. An outline of the steps: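 Steps: expose the mutant yeast strain to compound; grow alongside vehicle-treated cultures; measure growth; express inhibition against the vehicle cultures.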
Experiment [6] can be described thus: NCI Yeast Anticancer Drug Screen. Data for the mlh1 rad18 strain (AID 175). To be noted: S. cerevisiae mlh1 rad18 strain growth inhibition; at 50.0 µM; hits give high values. A digest of the protocol:
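Inhibition values reflect reduced growth of mutant yeast versus vehicle-treated controls following compound exposure; the mutations affect DNA damage repair.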

The panel holds about 79,000 compounds, 15% with a hit somewhere; the sample as a whole holds those more often. Calls of active or inactive are those of the source. Rule as the data show it: active = growth inhibition above about 70%; inactive = the rest.

Regarding `COc1ccc2cc(NC(=O)N/N=C\c3ccc([N+](=O)[O-])cc3)ccc2c1`, the growth inhibition in experiment [1] is 27.1% (inactive); in experiment [2], 7.35% (inactive); in experiment [3], 19.2% (inactive); in experiment [4], -8.3% (inactive); in experiment [5], 12.9% (inactive); in experiment [6], 27.4% (inactive).

For the compound `COC(=S)SSC(=S)NCCN(CCNC(=S)SSC(=S)OC)C(=S)SSC(=S)OC`, the growth inhibition in experiment [1] is 2.05% (inactive); in experiment [2] it was 6.2% (inactive); in experiment [3], -2.65% (inactive); in experiment [4], -2.7% (inactive); in experiment [5], 7.8% (inactive); in experiment [6], 26.6% (inactive).

Regarding `COc1ccc(-n2cnc3[nH]ncc3c2=O)cc1`, the growth inhibition in experiment [1] is 1.7% (inactive); in experiment [2], 0.75% (inactive); in experiment [3], 0.05% (inactive); in experiment [4], -0.85% (inactive); in experiment [5] it was 12.3% (inactive); in experiment [6], -2.95% (inactive).

Consider `O=C1c2ccc3ccccc3c2C(=O)c2ccc3ccccc3c21`, for which the growth inhibition is -20.6% (inactive) in experiment [1]; -4.5% (inactive) in experiment [2]; -3.65% (inactive) in experiment [3]; -30.2% (inactive) in experiment [4]; -12.3% (inactive) in experiment [5]; -16.8% (inactive) in experiment [6].

Turning to `CNc1cccc2c1C(=O)c1ccccc1C2=O`, the growth inhibition in experiment [1] was 0.55% (inactive); in experiment [2], -9.95% (inactive); in experiment [3], 19.4% (inactive); in experiment [4], 1.35% (inactive); in experiment [5] it was 3.85% (inactive); in experiment [6] it was 17.9% (inactive).

Regarding `COc1ccc(NC(=O)Oc2cccc(NC(C)=O)c2)c(OC)c1`, the growth inhibition is 13.8% (inactive) in experiment [1]; 8.7% (inactive) in experiment [2]; 10.1% (inactive) in experiment [3]; 4.35% (inactive) in experiment [4]; 12.4% (inactive) in experiment [5]; 8.65% (inactive) in experiment [6].

Consider `CCCCCCCCCc1ccc(COCC)cc1`, for which the growth inhibition was -9.55% (inactive) in experiment [1]; 11.9% (inactive) in experiment [2]; 7.05% (inactive) in experiment [3]; -16% (inactive) in experiment [4]; 22.1% (inactive) in experiment [5]; 9.55% (inactive) in experiment [6].

In the case of `CCOC(=O)c1ccc(Nc2nc3cc(C(F)(F)F)ccc3nc2C(=O)OCC)cc1`, the growth inhibition is -31.2% (inactive) in experiment [1]; -10.9% (inactive) in experiment [2]; -31.9% (inactive) in experiment [3]; -19.4% (inactive) in experiment [4]; -11.7% (inactive) in experiment [5]; -19.6% (inactive) in experiment [6].

Consider `CCCC1(CC)COC(c2ccc(C)cc2)OC1` (stereo unspecified), for which the growth inhibition in experiment [1] was 13.8% (inactive); in experiment [2] it was 0.9% (inactive); in experiment [3] it was -7.6% (inactive); in experiment [4], 5.85% (inactive); in experiment [5] it was 11.8% (inactive); in experiment [6], 3.35% (inactive).

For `C1=CCc2cc3c(cc2=C1)C=c1ccccc1=3`, the growth inhibition in experiment [1] was -12.3% (inactive); in experiment [2], -19.4% (inactive); in experiment [3], -11.2% (inactive); in experiment [4] it was -5.9% (inactive); in experiment [5] it was -8.2% (inactive); in experiment [6], -19.4% (inactive).

`O=C(Nc1ccc(F)cc1)C(Br)C(Br)c1ccccc1` (stereo unspecified): the growth inhibition in experiment [1] was 91% (active); in experiment [2], 88.2% (active); in experiment [3], 93.9% (active); in experiment [4], 49% (inactive); in experiment [5], 81.5% (active); in experiment [6], 95.5% (active).

For the compound `N#CC1(C#N)CC1(C#N)C#N`, the growth inhibition in experiment [1] was 7.9% (inactive); in experiment [2] it was 16.4% (inactive); in experiment [3], -1.75% (inactive); in experiment [4], 27.1% (inactive); in experiment [5], 12.7% (inactive); in experiment [6], 15.2% (inactive).

For the compound `CC(=O)Nc1c(CCCCc2ccccc2)[nH]c(=O)[nH]c1=O`, the growth inhibition in experiment [1] is 1.8% (inactive); in experiment [2], 22.5% (inactive); in experiment [3], 25.8% (inactive); in experiment [4], 1.4% (inactive); in experiment [5] it was 17% (inactive); in experiment [6] it was -0.95% (inactive).

In the case of `CN1C(c2ccccc2)=C(C#N)C(=O)CC(c2ccc(Cl)cc2)N1C` (stereo unspecified), the growth inhibition in experiment [1] is -7.75% (inactive); in experiment [2] it was 0.05% (inactive); in experiment [3], -4.75% (inactive); in experiment [4] it was -15.8% (inactive); in experiment [5], -15.8% (inactive); in experiment [6], 2.65% (inactive).

Take `O=C(Cn1c(-c2ccccc2)cc2ccccc21)N1CCOCC1`: the growth inhibition was -0.45% (inactive) in experiment [1]; -32.9% (inactive) in experiment [2]; -39% (inactive) in experiment [3]; -18.1% (inactive) in experiment [4]; 1.65% (inactive) in experiment [5]; -28.1% (inactive) in experiment [6].

In the case of `O=c1ccc2c(-c3ccccc3O)c3ccc(O)cc3oc-2c1`, the growth inhibition in experiment [1] is 91.8% (active); in experiment [2] it was 78.4% (active); in experiment [3] it was 85% (active); in experiment [4], 86.9% (active); in experiment [5] it was 88.5% (active); in experiment [6] it was 95.5% (active).

For `COCCCC(NC(=O)C(CC(C)C)NC(=O)OCc1ccc(OC)cc1)C(N)=O` (stereo unspecified), the growth inhibition is -12.9% (inactive) in experiment [1]; -21.4% (inactive) in experiment [2]; -22.9% (inactive) in experiment [3]; 4.2% (inactive) in experiment [4]; -12.1% (inactive) in experiment [5]; 4.2% (inactive) in experiment [6].

On to `COc1ccc(NC(C)=O)c(C(=O)CCNC(C)=O)c1`, for which the growth inhibition in experiment [1] was -5.85% (inactive); in experiment [2], -15.4% (inactive); in experiment [3], -31.1% (inactive); in experiment [4], -7.4% (inactive); in experiment [5], -40% (inactive); in experiment [6], -23.4% (inactive).

`Cc1ccc(N=Nc2ccc(N)cc2C)c(S(N)(=O)=O)c1`: the growth inhibition in experiment [1] is 40.3% (inactive); in experiment [2] it was 4.05% (inactive); in experiment [3] it was 51.3% (inactive); in experiment [4], 5.05% (inactive); in experiment [5], 61.8% (inactive); in experiment [6], 49% (inactive).

With `CN(C)c1c([O-])c(=[N+](C)C)c1=O`, the growth inhibition is -37.9% (inactive) in experiment [1]; -14.2% (inactive) in experiment [2]; -20.2% (inactive) in experiment [3]; -10.6% (inactive) in experiment [4]; -5.55% (inactive) in experiment [5]; -45.9% (inactive) in experiment [6].

Consider `COc1nc(SC)nc2c1cnn2C1OC(C(O)CO)C(OC)C1O` (stereo unspecified), for which the growth inhibition in experiment [1] is 4.85% (inactive); in experiment [2] it was -1.7% (inactive); in experiment [3], 3.35% (inactive); in experiment [4], 9.95% (inactive); in experiment [5], -4.6% (inactive); in experiment [6], 16.3% (inactive).
